PubChem BioAssay (NCATS)
Records with an inconclusive call do not appear. Values without a mark were called inactive. Activity calls are given as the source filed them. The call rests on the fitted dose curve; in most records, active means well fitted inhibition curve with a large enough effect; inconclusive means small, poorly fitted or top-dose-only effect; inactive means flat fitted curve, though single readings scatter. Where a SMILES comes first, the peptide text is derived from it. [ ]: non-standard residue; d: D form. Hyp = O=C(O)[CH]1C[CH](O)CN1; Phe(ol) = N[CH](CO)Cc1ccccc1; Iva = CC[C](C)(N)C(=O)O; Aib = CC(C)(N)C(=O)O
On the % scale 0 is the no-effect control and ±100 the full control effect; potency means the concentration at half of the fitted maximal effect.

Test: P-glycoprotein substrates identified in KB-8-5-11 adenocarcinoma cell line, qHTS therapeutic library screen (AID 1346987); further: nearly all actives have a fitted effect of over 65% in size
Conditions: KB-8-5-11 (P-gp overexpressing) viability, CellTiter-Glo, 72 h; series mostly up to 44.5 µM; activity change, negative = cytotoxicity: at the top concentration
Summary of the method: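 KB-8-5-11, a colchicine-selected P-gp-overexpressing KB-3-1 subline, was grown without colchicine for the assay. Cells were seeded at 500 cells/well, dosed in concentration-response and incubated 72 h at 37 degree C, 5% CO2. Viability was read by CellTiter-Glo luminescence.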
CCC(C)(NC(=O)C(CCC(N)=O)NC(=O)C1CC(O)CN1C(=O)C(C)(C)NC(=O)C(C)(C)NC(=O)C(CC(C)C)NC(=O)CNC(=O)C(NC(=O)C(C)(C)NC(=O)C(C)(C)NC(=O)C(C)(C)NC(=O)C(Cc1ccccc1)NC(C)=O)C(C)C)C(=O)N1CC(O)CC1C(=O)NC(C)(C)C(=O)NC(CO)Cc1ccccc1 (centres undefined) (Ac-F[Aib][Aib][Aib]VGL[Aib][Aib][Hyp]Q[Iva][Hyp][Aib][Phe(ol)]; configuration not given here) showed an activity change, negative = cytotoxicity of -10.8% [at 9.29 µM].
For COC(=O)C(Cc1ccc(OCCn2c(=O)sc3cc(C(=O)c4ccccc4)ccc32)cc1)C(=O)OC, the “outcome” value was “inactive”.
For CCC(CC)C(c1ccc(Nc2nc3ccccc3s2)cc1)n1cncn1 (centres undefined), the Potency was 23.1 µM (active).
With C=C(C)C(=O)OC1CC2(C)OC(=CC2=O)C(=C)CC2OC(=O)C(=C)C12 (centres undefined) the Potency was 10.1 µM (active).
With CNCCN1CCC(c2cc(CN(C)C(=O)c3cccc(Oc4ccccc4)c3)ccn2)CC1 the “outcome” value was “inactive [at 17.3 µM]”.
With C/C=C(\C)C(=O)OC1C=C(C)CC(OC(=O)c2ccc(O)cc2)C2C1(C)CCC2(O)C(C)C (centres undefined) the “activity change, negative = cytotoxicity” value was -21.9% [at 17.3 µM].
For C=C(C)[C@@H]1CC[C@]2(C(=O)O)CC[C@]3(C(=O)O)[C@H](CCC4[C@@]5(C)CCC(=O)C(C)(C)C5CC[C@]43C)C12 (some centres undefined), the “activity change, negative = cytotoxicity” value was -14.5% [at 17.3 µM].
In the case of COc1cc(N2CCC(O)CC2)ccc1Nc1nc(Nc2ccccc2S(=O)(=O)C(C)C)c2[nH]cnc2n1, the “activity change, negative = cytotoxicity” value is reported as -5.23%.
With C=C1/C(=C/C=C2\CCC[C@]3(C)[C@@H]([C@H](C)CC[C@@H](O)C(C)(C)O)CC[C@@H]23)C[C@@H](O)C[C@@H]1O the “activity change, negative = cytotoxicity” value was -35.8%.
With CCCCNc1ncc2c(-c3ccc(S(=O)(=O)N4CCOCC4)cc3)nn(C3CCC(O)CC3)c2n1 (centres undefined) the Potency was 7.31 µM (active).
In the case of O=c1cc(NCCCN[C@@H]2CCOc3c(Br)cc(Br)cc32)[nH]c2ccsc12, the “activity change, negative = cytotoxicity” value is reported as -12.4%.
With C=C(C(=O)O)[C@@H]1CC=C(CCC(C)=O)[C@@H](C)CC1 the “activity change, negative = cytotoxicity” value was -0.516%.
With COc1cc2nc(N3CCN(C(=O)c4ccco4)C4CCCCC43)nc(N)c2cc1OC (centres undefined) the Potency was 14.6 µM (active).
In the case of C=C1CC[C@@H]2[C@](C)(CO)[C@H](O)CC[C@@]2(C)[C@@H]1CC(=O)C1=CCOC1=O, the “activity change, negative = cytotoxicity” value is reported as -9.69%.
For O=C(c1c(F)ccc(NS(=O)(=O)N2CC[C@@H](F)C2)c1F)c1c[nH]c2ncc(-c3cnc(C4CC4)nc3)cc12, the “activity change, negative = cytotoxicity” value was -12.7%.
In the case of COc1cc(C(N)=O)nc(-c2ccccn2)c1O, the “activity change, negative = cytotoxicity” value is reported as -53.5%.
With CC[C@H](C)/C=C(C)/C=C/C1=CC2=CC(=O)[C@]3(C)OC(=O)[C@@H](C(C)=O)[C@@H]3C2=CO1 the “activity change, negative = cytotoxicity” value was 3.81%.
For COc1ccc(NC(=O)C2C[C@H](C)CC[C@H]2C(C)C)cc1 (some centres undefined), the “activity change, negative = cytotoxicity” value was -15.3%.
In the case of CN(C)N(C)C(=O)[C@@]1(Cc2ccccc2)CCCN(C(=O)[C@@H](Cc2c[nH]c3ccccc23)NC(=O)C(C)(C)N)C1, the “outcome” value is reported as “inactive”.
In the case of Cn1ncnc1[C@H]1c2n[nH]c(=O)c3cc(F)cc(c23)N[C@@H]1c1ccc(F)cc1, the “activity change, negative = cytotoxicity” value is reported as -15.9% [at 17.3 µM].
With COC(=O)C[C@](O)(CCCC(C)(C)O)C(=O)O[C@@H]1C(OC)=CC23CCCN2CCc2cc4c(cc2[C@H]13)OCO4 (some centres undefined) the Potency was 13 µM (active).
With COc1ccc(CCN(C)CCCOc2nsc(-c3ccccc3)n2)cc1OC the “activity change, negative = cytotoxicity” value was -12.1%.
With O=C(NCCN1CCC(n2c(=O)[nH]c3ccccc32)CC1)c1cc2cc(F)ccc2[nH]1 the “activity change, negative = cytotoxicity” value was -2.08%.
In the case of CC1(C)C2CCC(CO[C@@H]3O[C@H](CO[C@@H]4OC[C@](O)(CO)[C@H]4O)[C@@H](O)[C@H](O)[C@H]3O)C1C2 (some centres undefined), the “outcome” value is reported as “inactive [at 17.3 µM]”.
For COc1ccc2c(c1O[C@H]1CCNC1)CCC2, the “activity change, negative = cytotoxicity” value was 2.35%.
With COc1ccc(C2=NC(c3ccc(Cl)cc3)C(c3ccc(Cl)cc3)N2C(=O)N2CCNC(=O)C2)c(OC(C)C)c1 (centres undefined) the “activity change, negative = cytotoxicity” value was 5.71%.
In the case of C=C[C@@]1(C)CCC2C(=CCC3[C@]2(C)CCC[C@@]3(C)C(=O)O)C1 (some centres undefined), the “activity change, negative = cytotoxicity” value is reported as -24.6%.
In the case of CC(=O)NCc1cccc(OC[C@@H](O)CNCCc2ccc(NS(=O)(=O)c3ccccc3)cc2)c1, the “outcome” value is reported as “inactive”.
For CC(=O)OC1C(=O)C2C3OCC4=C3[C@@](C)(CC[C@@H]4O)CC[C@]2(C)[C@H]1C(C)C (some centres undefined), the “activity change, negative = cytotoxicity” value was -6.73%.
In the case of C=C1C(=O)O[C@@H]2[C@H]3C(C)=CC(=O)C3=C(C)[C@@H](OC(=O)/C(C)=C\C)[C@H](O)[C@@H]12, the “activity change, negative = cytotoxicity” value is reported as -27.3%.
In the case of Cc1cc2occ(CN(C)CCN(C)Cc3cn(-c4cccc(C(F)(F)F)c4)c4ccccc34)c(=O)c2cc1C, the Potency is reported as 18.4 µM (active).
With CC(CCC1(O)OC2CC3C4CC=C5C[C@@H](O[C@@H]6O[C@H](CO)[C@@H](O[C@@H]7O[C@@H](C)[C@H](O)[C@@H](O)[C@H]7O)[C@H](O)[C@H]6O[C@@H]6O[C@@H](C)[C@H](O)[C@@H](O)[C@H]6O)CC[C@]5(C)C4CC[C@]3(C)[C@@]2(O)[C@@H]1C)CO[C@@H]1O[C@H](CO)[C@@H](O)[C@H](O)[C@H]1O (some centres undefined) the activity change, negative = cytotoxicity was -2.5% [at 9.29 µM].
For CC(C)(O)C(=O)N1CCN(c2ccc(C(F)(F)F)c(C3=C(c4c[nH]c5ccccc45)C(=O)NC3=O)c2)CC1, the “outcome” value was “inactive”.
In the case of CCC/C=C/C=C/C1CC(O)C2(O)C(=O)OCC12 (centres undefined), the “outcome” value is reported as “inactive”.
For C/C=C(\C)C(=O)OC1C[C@@]2(COC(C)=O)O[C@H]2/C=C\[C@@]2(C)O[C@@H]2[C@H]2OC(=O)C(COC(C)=O)=C12 (some centres undefined), the “activity change, negative = cytotoxicity” value was -0.966% [at 17.3 µM].
For CC(NC(=O)Cc1cc(F)cc(F)c1)C(=O)NC1C(=O)N(C)c2ccccc2-c2ccccc21 (centres undefined), the Potency was 14.6 µM (active).
With CNS(=O)(=O)c1ccccc1Nc1nc(Nc2ccc(N3CCN(C)CC3)cc2OC)ncc1Br the Potency was 2.06 µM (active).
For C=CS(=O)(=O)NC1CCN(C(=O)CNc2cc(I)c(Cl)cc2OC)CC1, the Potency was 14.6 µM (active).
In the case of CC1(C)SCCN(S(=O)(=O)c2ccc(Oc3ccncc3)cc2)[C@H]1C(=O)NO, the “activity change, negative = cytotoxicity” value is reported as -5.29%.
